APOBEC3G inh = blocks human APOBEC3G single-stranded DNA deamination; Q9HC16; recombinant A3G, ssDNA deamination FAM/TAMRA fluorescence; inhibition, % at 20 µM; 330,000 compounds, 0.28% hits; AID 493012;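 active means inhibition of at least 40% at 20 µM, with no more than 30% in the related APOBEC3A deaminase screen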;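 further: plate controls were DMSO wells with A3G for no effect and wells lacking A3G enzyme for full effect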
Target sequence (Q9HC16 whole entry, looked up): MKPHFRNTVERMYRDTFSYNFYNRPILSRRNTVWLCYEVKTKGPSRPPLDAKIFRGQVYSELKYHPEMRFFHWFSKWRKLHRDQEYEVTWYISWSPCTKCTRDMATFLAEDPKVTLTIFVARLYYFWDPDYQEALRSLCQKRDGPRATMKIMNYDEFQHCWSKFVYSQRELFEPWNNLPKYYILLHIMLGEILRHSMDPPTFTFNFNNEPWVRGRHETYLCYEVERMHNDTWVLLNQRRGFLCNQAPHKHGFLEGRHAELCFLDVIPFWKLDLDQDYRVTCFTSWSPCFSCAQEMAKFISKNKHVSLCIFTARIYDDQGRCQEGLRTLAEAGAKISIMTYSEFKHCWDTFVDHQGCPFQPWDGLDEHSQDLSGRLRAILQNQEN
A3A deaminase = human APOBEC3A DNA deaminase inhibition | 330,000 compounds, 0.41% hits | inhibition, % at 20 µM | P31941 | recombinant A3A, FAM/TAMRA ssDNA deamination fluorescence;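 active means at least 40% inhibition at 20 µM here, with at most 30% in a related deaminase screen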;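 further: plate controls were A3A with DMSO for no effect and wells lacking A3A enzyme for full effect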
Target sequence (P31941 whole entry, looked up): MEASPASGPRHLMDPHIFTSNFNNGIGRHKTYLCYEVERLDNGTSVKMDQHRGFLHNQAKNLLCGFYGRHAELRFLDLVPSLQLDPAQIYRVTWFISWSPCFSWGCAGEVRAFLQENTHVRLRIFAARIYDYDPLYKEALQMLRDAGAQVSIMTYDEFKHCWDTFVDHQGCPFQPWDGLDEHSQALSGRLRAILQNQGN
eIF4H inh = inhibitors of RNA binding by human eIF4H; inhibition, % at 35 µM; eIF4H fluorescence polarization binding assay; 290,000 compounds, 0.94% hits;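 further: calls also rest on retests at 20 µM and on dose response follow-up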
PABP1 MLLE inh = inhibitors of microRNA-mediated deadenylation, human PABP1 MLLE binding | P11940 | GST-MLLE / FITC-PAM2 fluorescence polarization | inhibition, % at 20 µM | 360,000 compounds, 0.36% hits; in the data active means inhibition above about 35%, passing the limit was not always enough;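 further: plate controls were DMSO wells with GST-MLLE for no effect and wells lacking GST-MLLE protein for full effect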
PABP polyA inh = blocks human PABP binding to poly(A) RNA; P11940; fluorescence polarization; calls only at 35 µM; 290,000 compounds, 1% hits; AID 2014;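 further: calls also rest on retests at 20 µM and on dose response follow-up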
PHOSPHO1 inh = inhibitors of human PHOSPHO1 phosphatase; recombinant PHOSPHO1, absorbance phosphatase assay; AID 1565; Q8TCT1; 290,000 compounds, 1.1% hits; inhibition, % at 13.3 µM; in the data active means inhibition above about 60%
Starred values were filed as active, the others as inactive; i = inactive; x = not tested or not shown; + = active, no number. In the library only some 2.6% were active in any assay of this set; here they are far more common. Unless noted, how the calls were made is not given here.

SMILES	APOBEC3G inh	A3A deaminase	eIF4H inh	PABP1 MLLE inh	PABP polyA inh	PHOSPHO1 inh
O=C1/C(=C\c2ccco2)SC(=S)N1Cc1ccccc1	3	10	76*	6	+	-108
Cc1ccc(C)c(SCC(=O)Nc2cccc(S(=O)(=O)NC3=NCCCCC3)c2)c1	-10	-2	3	5	i	0
CN1C/C(=C\c2ccc(N3CCOCC3)cc2)C(=O)/C(=C/c2ccc(N3CCOCC3)cc2)C1	-12	-10	78*	-133	+	3
CCC(C)C(=O)Nc1nc(C)c(-c2csc(Nc3cc(OC)ccc3OC)n2)s1 (stereo unspecified)	-6	-1	-3	13	i	62*
Cc1cc(OC(C)C(=O)N2CCN(c3ccccc3)CC2)c2c(C)c(C)c(=O)oc2c1 (stereo unspecified)	-5	1	6	4	i	28
O=C(/C=C/c1ccco1)OCc1nnc(-c2ccc(Cl)cc2)o1	13	33	57*	-5	+	36
COCCn1c(C)cc(C2=NNC(=Nc3ccccc3F)SC2)c1C	0	-3	11	2	i	88*
Cc1ccc(S(=O)(=O)N/N=C/c2cc(Br)c(C)o2)cc1	-4	-2	38	-27	i	91*
CCOC(=O)c1ccc(NC(=O)CSc2nnc(NC(=O)c3ccc(S(=O)(=O)N4CCOCC4)cc3)s2)cc1	-7	-2	11	-6	i	8
COc1ccc(F)cc1C(=O)C1CCCN(C(=O)c2ocnc2C)C1 (stereo unspecified)	-6	-7	-7	19	i	35
Cc1ccccc1N(C)S(=O)(=O)c1nnc(NC(=O)c2ccccc2F)s1	-4	-2	x	-11	x	64*
COc1cccc(C(=O)C2CCCN(Cc3c(C)n(C)n(-c4ccccc4)c3=O)C2)c1 (stereo unspecified)	-3	1	-2	-7	i	3
COc1ccc(CCN2C(=O)/C(=C\c3ccco3)SC2=S)cc1OC	-10	1	63*	1	+	-147
O=C(Nc1nnc(C2=COCCO2)o1)c1cccc(Br)c1	2	0	-2	21	i	61*
CC(C)CC(CO)N1CCN(C(=O)c2ccccc2)CCC1=O (stereo unspecified)	-3	-4	x	16	x	x
COc1cc(C(=O)NC(C)c2cnn(-c3ccccc3C)c2C)cc(OC)c1OC (stereo unspecified)	-4	-2	-4	5	i	-22
O=C(O)CN1C(=O)C2C3CC(C2C1=O)C1C(c2ccc(Cl)cc2)c2sc(=O)[nH]c2SC31 (stereo unspecified)	0	3	25	20	i	9
CN(C1CCCCC1)S(=O)(=O)c1ccc(NC(=S)NC(=O)c2cccs2)cc1	1	3	-6	43*	i	-1
Cc1cc(C(=O)CSc2nnc(-c3cccnc3)n2-c2ccccc2)c(C)n1CC1CCCO1 (stereo unspecified)	-6	-4	12	17	i	74*
CC(C)CNc1nc(=S)nc(N(C)C)[nH]1	-3	1	-12	43*	i	-11
Cc1ccc(CNC(=O)CN2C(C)CCCC2C)cc1 (stereo unspecified)	-4	10	0	5	i	-7
COc1ccc(-c2cnn3c4c(c(C)nc23)CCN4C(C)C)cc1OC	-3	-2	2	-14	i	62*
COc1ccc(-c2nnc(SCC(=O)c3cc(C)n(Cc4cccs4)c3C)o2)cc1	4	2	12	-57	i	7
Nn1cc(-c2ccccc2)nc1SCC(=O)NC1CCS(=O)(=O)C1 (stereo unspecified)	3	2	8	16	i	88*
Cc1ccc(C(=O)Nc2nnc(CC(=O)N/N=C/c3ccc(O)c(O)c3)s2)cc1	10	4	x	-30	x	-11
SMILES	APOBEC3G inh	A3A deaminase	eIF4H inh	PABP1 MLLE inh	PABP polyA inh	PHOSPHO1 inh
CN1C(=O)Cc2cc(S(=O)(=O)Nc3ccc(N4CCOCC4)cc3)ccc21	-10	-4	-9	5	i	18
COc1cc(NC(=O)Cn2cnc3c(nc4n3CCCCC4)c2=O)cc(OC)c1OC	17	2	-2	6	i	75*
O=C(O)CCN1C(=O)/C(=C/c2cn(-c3ccccc3)nc2-c2cccs2)SC1=S	-7	-4	65	-29	i	78*
O=C(CSc1ccc(-c2cccnc2)nn1)c1ccc([N+](=O)[O-])cc1	-3	0	1	45*	i	-23
CCOC(=O)c1cccc(-n2cccc2/C=C2\NC(=O)N(CC(=O)O)C2=O)c1	-2	-2	x	-1	x	x
O=C1C(SCCO)=C(SCCO)C(=O)c2ccccc21	73*	-7	x	26	x	x
CN(Cc1ccc(Cl)cc1)C(=O)COC(=O)CSc1ccc([N+](=O)[O-])cc1	-4	0	x	40*	x	x
COc1cccc(NC(=O)COc2ccccc2)c1	-4	-3	2	4	i	30
O=c1[nH]c(=S)[nH]cc1Oc1ccc(Cl)cc1	x	x	x	35	x	x
CCOC(=O)C1(Cc2cccc(Cl)c2)CCCN(C(=O)c2ccc(C)nc2)C1 (stereo unspecified)	-4	1	-5	19	i	63*
CC(=O)Nc1cccc(C(=O)/C=C/c2ccco2)c1	-3	2	22	4	i	19
CCCCC1=CC2=C(c3ccco3)C(=O)C(C)(OC(=O)c3ccc(OC)cc3)C(=O)C2=CN1c1ccccc1 (stereo unspecified)	-9	1	111	-2	+	-13
Cc1cc(NC(=O)CN(C)S(=O)(=O)c2cccc(Cl)c2)no1	-11	-2	-5	14	i	48
COc1ccc(OCCCC(=O)Nc2cc(S(=O)(=O)N3CCCCC3)ccc2C)cc1	-3	3	x	-5	x	x
CN(C)CCCN1C(=O)c2cccc3c(Br)ccc(c23)C1=O	15	17	31	57*	i	0
COc1ccc(CNc2nnnn2C)c(OC)c1	-5	1	-8	7	i	-2
Cc1ccc(/C=C2\SC(=S)N(C3CCS(=O)(=O)C3)C2=O)cc1 (stereo unspecified)	-11	-5	14	23	i	9
Cc1ccc2[nH]c3c(=O)n(CC(=O)NCc4ccco4)ncc3c2c1	2	5	59*	-22	i	-8
O=C(COC(=O)/C=C/c1ccc(Cl)cc1)NC1CCCCCC1	-6	-3	x	11	x	x
CCOC(=O)Nc1ccc(N2CCOCC2)c(S(=O)(=O)Nc2ccc(Cl)cc2)c1	-1	-1	x	-7	x	x
CCOc1ccc(S(=O)(=O)NC(C)C)cc1C(N)=O	-6	-3	6	6	i	22
C=CCOn1c(=O)c(-c2cc3ccccc3o2)[n+]([O-])c2ccccc21	-6	-6	58*	1	+	18

Bioassay records deposited in PubChem by Sanford-Burnham Center for Chemical Genomics.
